# Measurements as given in PubChem BioAssay (NCATS).
# Inconclusive results are not listed. Entries that show only a call come without a potency. Active and inactive are the calls of the source. Calls follow the shape of the dose curve; as a rule, active = well fitted cell-killing curve with a large enough effect; inconclusive = small, poorly fitted or top-dose-only effect; inactive = flat fitted curve, though single readings scatter.
# Assay: Cell Viability - LYMP2-026 (AID 989);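 also: cells exposed to compound for 24 h at 37 °C; nearly all actives have a fitted effect of over 50% in size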
# Details: LYMP2-026 lymphoblastoid cell viability, qHTS; series mostly up to 92.2 µM
# Text: NIH Chemical Genomics Center [NCGC]
# NIH Molecular Libraries Screening Centers Network [MLSCN]
# National Institutes of Environmental Health Sciences [NIEHS]
# National Toxicology Program [NTP]
# We have developed a 1536-well cell-based assay for quantitative high throughput screening (qHTS) against a number of cell lines to determine in vitro cytotoxicity of small molecules. This particular assay uses a human lymphoblastoid cell line (LYMP2-026) purchased from Coriell Institute for Medical Research.
# NCGC Assay Protocol Summary:
# The CellTiter-Glo luminescent cell viability assay (Promega) is a homogeneous method to measure the number of viable cells in culture. The end point readout of this assay is based on quantitation of intracellular ATP, an indicator of metabolic activity, using the luciferase reaction. Luciferase catalyzes the oxidation of beetle Luciferin to oxyluciferin and light in the presence of ATP. The luminescent signal is proportional to amount of ATP present.
# Using the CellTiter-Glo luminescent cell viability assay, the amount of cellular ATP was measured in the lymphoblastoid cell line with complete culture medium following compound treatment for 24 hours. The assay was performed in opaque white Kalypsys 1536-well plates. In the screen, tetraoctylammonium bromide was used as positive control. Library compounds were measured for their ability to cause acute toxicity in the cell line, as reflected by a decrease in intracellular ATP levels, in a concentration-dependent manner. […] AC50 values were determined from concentration-response data modeled with the standard Hill equation.
# qHTS protocol for CellTiter Glo lymphoblastoid cellular assay
# [Step] [Parameter] [Value] [Description]
# 1. Reagent; 5 uL; 2500 lymphoblastoid cells/well
# 2. Time; 5 hr; 37 C incubation
# 4. Controls; 23 nL; Tetraoctylammonium bromide 6.4pM to 92 uM
# 5. Time; 24 hr; 37 C incubation
# 6. Reagent; 5 uL; CellTiter Glo reagent
# 7. Time; 30 min; Room Temperature
# 8. Detection; Luminescence; Viewlux plate reader
# Keywords: cell viability, cytotoxicity, lymphoblastoid cell line, luminescence, NTPHTS, NTPHTS_NCGC, NIEHS, DSSTox, MLSMR, MLSCN, NIH Roadmap, qHTS, NCGC
# Potency is read from the fitted curve at half-maximal effect.
row,Compound,Potency
1,Clc1nc(Cl)nc(Nc2ccccc2Cl)n1,inactive
2,BrCCBr,inactive
3,Nc1c(Cl)c(Cl)nc(C(=O)O)c1Cl,inactive
4,COC1=CC(=O)OC(CCc2ccccc2)C1 (stereo not given),inactive
5,O=NN(CCO)CCO,inactive
6,Cc1cccc([N+](=O)[O-])c1,inactive
7,Cc1ccccc1N,inactive
8,COP(=S)(OC)Oc1ccc([N+](=O)[O-])cc1,inactive
9,CCCOC(=O)c1ccccc1C(=O)OCCC,inactive
10,CCN(CC)c1ccccc1,inactive
11,Cc1cccc(C#N)c1,inactive
12,Cc1ccc([N+](=O)[O-])cc1C,inactive
13,c1ccc2c(c1)CCCC2,inactive
14,O=C1C(Cl)=C(Cl)C(=O)C(Cl)=C1Cl,25.1 µM (active)
15,CCCCCCCC(=O)Cl,inactive
16,C[N+](C)(C)Cc1ccccc1,inactive
17,CC(C)(OO)c1ccccc1,inactive
18,O=NN(c1ccccc1)c1ccccc1,inactive
19,Cc1ccc2ccccc2c1,inactive
20,ClC1=C(Cl)C2(Cl)C3C(Cl)C=CC3C1(Cl)C2(Cl)Cl (stereo not given),inactive

row,Compound,Potency
1,CC(=O)[O-].CC(=O)[O-].O.O.O.[Pb+2],inactive
2,S=C=Nc1cccc2ccccc12,inactive
3,C=CCOC(=O)c1ccccc1N,inactive
4,Nc1ccc(Br)cc1,inactive
5,CC(Cl)Cl,inactive
6,Cc1ccc(O)c(C)c1,inactive
7,C=CCc1ccc2c(c1)OCO2,inactive
8,c1ccc(N=Nc2ccccc2)cc1,inactive
9,Clc1ccc2ccccc2c1,inactive
10,OCC1CO1 (stereo not given),inactive
11,COc1ccc(C=O)cc1OC,inactive
12,COc1ccc(N)cc1,inactive
13,Nc1ccccc1Cl,inactive
14,C=CCc1ccc(OC)cc1,inactive
15,CCCCCCCCCc1ccc(O)cc1,inactive
16,CCSC(=O)Cl,inactive
17,CC(C)(c1ccccc1)c1ccc(O)cc1,inactive
18,C=CC(C)=O,inactive
19,ClCBr,inactive
20,O=C=NC1CCCCC1,inactive
